# Reference: the supplement of paper PMC8975748
# ± gives the standard deviation of the averaged measurements.
# Experiments:
# [1] = system: Saccharomyces cerevisiae BY4741 SeMeCo community; assay: mean cell size (pixel area) (pixels); higher = larger cells; conditions: 10 µM; 24 h; SM minimal medium
# How it was run: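 A fluorescent Saccharomyces cerevisiae BY4741 community carrying four plasmids was used, with each plasmid complementing one auxotrophy and bearing a fluorescent marker. An overnight preculture at OD600 = 1.0 was diluted to OD600 = 0.3, and 70 µl went into 384-well plates acoustically predosed with drug (final 10 µM) in SM medium for 24 h. After paraformaldehyde fixation, cells were imaged by automated confocal microscopy and analysed in Harmony, giving the mean cell pixel area per well. Each value is the average of 3 replicates. Same SeMeCo high-content imaging drug screen: Selleck FDA-approved drugs at 10 µM, 24 h in SM medium, 384-well plates, 3 replicates.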
# [2] = system: Saccharomyces cerevisiae BY4741 SeMeCo community; assay: z-score of prototroph abundance vs DMSO median; higher = larger share of this subpopulation than in DMSO controls; conditions: 10 µM; 24 h; SM minimal medium; subpopulation (auxotrophy): Prototroph
# How it was run: (§1)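 Cells of a Saccharomyces cerevisiae BY4741 community, carrying four plasmids that each restored one auxotrophy and encoded a distinct fluorescent protein, were pre-grown overnight to OD600 1.0 and diluted to 0.3. A 70 µl volume was added to 384-well plates acoustically predosed with library drugs (10 µM final) and grown 24 h in minimal SM medium. After paraformaldehyde fixation, automated confocal microscopy was used, with single-auxotroph fluorescent strains for thresholds and autofluorescence correction. The abundance of each subpopulation was scored as a z-score against the vehicle-well median.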
# [3] = system: Saccharomyces cerevisiae BY4741 SeMeCo community; assay: z-score of subpopulation abundance vs DMSO median, subpopulation auxotrophic for M; higher = larger share of this subpopulation than in DMSO controls; conditions: 10 µM; 24 h; SM minimal medium; subpopulation (auxotrophy): M
# How it was run: as §1
# [4] = system: Saccharomyces cerevisiae BY4741 SeMeCo community; assay: z-score of subpopulation abundance vs DMSO median, subpopulation auxotrophic for L; higher = larger share of this subpopulation than in DMSO controls; conditions: 10 µM; 24 h; SM minimal medium; subpopulation (auxotrophy): L
# How it was run: as §1
# [5] = system: Saccharomyces cerevisiae BY4741 SeMeCo community; assay: z-score of subpopulation abundance vs DMSO median, subpopulation auxotrophic for U; higher = larger share of this subpopulation than in DMSO controls; conditions: 10 µM; 24 h; SM minimal medium; subpopulation (auxotrophy): U
# How it was run: as §1
# [6] = system: Saccharomyces cerevisiae BY4741 SeMeCo community; assay: z-score of subpopulation abundance vs DMSO median, subpopulation auxotrophic for H; higher = larger share of this subpopulation than in DMSO controls; conditions: 10 µM; 24 h; SM minimal medium; subpopulation (auxotrophy): H
# How it was run: as §1
# [7] = system: Saccharomyces cerevisiae BY4741 SeMeCo community; assay: z-score of subpopulation abundance vs DMSO median, subpopulation auxotrophic for LU; higher = larger share of this subpopulation than in DMSO controls; conditions: 10 µM; 24 h; SM minimal medium; subpopulation (auxotrophy): LU
# How it was run: as §1
# [8] = system: Saccharomyces cerevisiae BY4741 SeMeCo community; assay: z-score of subpopulation abundance vs DMSO median, subpopulation auxotrophic for HM; higher = larger share of this subpopulation than in DMSO controls; conditions: 10 µM; 24 h; SM minimal medium; subpopulation (auxotrophy): HM
# How it was run: as §1
# [9] = system: Saccharomyces cerevisiae BY4741 SeMeCo community; assay: z-score of subpopulation abundance vs DMSO median, subpopulation auxotrophic for HU; higher = larger share of this subpopulation than in DMSO controls; conditions: 10 µM; 24 h; SM minimal medium; subpopulation (auxotrophy): HU
# How it was run: as §1
# [10] = system: Saccharomyces cerevisiae BY4741 SeMeCo community; assay: z-score of subpopulation abundance vs DMSO median, subpopulation auxotrophic for HL; higher = larger share of this subpopulation than in DMSO controls; conditions: 10 µM; 24 h; SM minimal medium; subpopulation (auxotrophy): HL
# How it was run: as §1
# [11] = system: Saccharomyces cerevisiae BY4741 SeMeCo community; assay: z-score of subpopulation abundance vs DMSO median, subpopulation auxotrophic for HLU; higher = larger share of this subpopulation than in DMSO controls; conditions: 10 µM; 24 h; SM minimal medium; subpopulation (auxotrophy): HLU
# How it was run: as §1
# [12] = system: Saccharomyces cerevisiae BY4741 SeMeCo community; assay: z-score of subpopulation abundance vs DMSO median, subpopulation auxotrophic for HLM; higher = larger share of this subpopulation than in DMSO controls; conditions: 10 µM; 24 h; SM minimal medium; subpopulation (auxotrophy): HLM
# How it was run: as §1
# [13] = system: Saccharomyces cerevisiae BY4741 SeMeCo community; assay: z-score of subpopulation abundance vs DMSO median, subpopulation auxotrophic for HUM; higher = larger share of this subpopulation than in DMSO controls; conditions: 10 µM; 24 h; SM minimal medium; subpopulation (auxotrophy): HUM
# How it was run: as §1
# [14] = system: Saccharomyces cerevisiae BY4741 SeMeCo community; assay: z-score of subpopulation abundance vs DMSO median, subpopulation auxotrophic for LUM; higher = larger share of this subpopulation than in DMSO controls; conditions: 10 µM; 24 h; SM minimal medium; subpopulation (auxotrophy): LUM
# How it was run: as §1
# [15] = system: Saccharomyces cerevisiae BY4741 SeMeCo community; assay: z-score of subpopulation abundance vs DMSO median, subpopulation auxotrophic for HLUM; higher = larger share of this subpopulation than in DMSO controls; conditions: 10 µM; 24 h; SM minimal medium; subpopulation (auxotrophy): HLUM
# How it was run: as §1
# [16] = system: Saccharomyces cerevisiae BY4741 SeMeCo community; assay: z-score of subpopulation abundance vs DMSO median, subpopulation auxotrophic for UM; higher = larger share of this subpopulation than in DMSO controls; conditions: 10 µM; 24 h; SM minimal medium; subpopulation (auxotrophy): UM
# How it was run: as §1
Structure (SMILES),mean cell size [1],z-score of prototroph abundance [2],z-score of subpopulation abundance [3],z-score of subpopulation abundance [4],z-score of subpopulation abundance [5],z-score of subpopulation abundance [6],z-score of subpopulation abundance [7],z-score of subpopulation abundance [8],z-score of subpopulation abundance [9],z-score of subpopulation abundance [10],z-score of subpopulation abundance [11],z-score of subpopulation abundance [12],z-score of subpopulation abundance [13],z-score of subpopulation abundance [14],z-score of subpopulation abundance [15],z-score of subpopulation abundance [16]
CCOc1ccc2nc3cc(N)ccc3c(N)c2c1 [Ethacridine lactate monohydrate],12.86 ± 0.11,3.33,5.99,1.84,-8.13,4.4,-7.71,5.32,-8.09,3.54,-4.38,5.56,-6.59,-5.24,-2.52,
CC(c1cc2ccccc2s1)N(O)C(N)=O (stereo not given) [Zileuton],12.6 ± 0.19,0.05,0.27,0.85,0.31,,0.65,-0.32,-0.39,-0.17,0.44,0.43,-0.33,0.12,0,0.34
CCOC(=O)C1=C(C)NC(C)=C(C(=O)OCC)C1c1ccccc1/C=C/C(=O)OC(C)(C)C [Lacidipine],12.5 ± 0.14,0.54,3.48,1.08,-3.36,1.2,-2.51,1.9,-2.93,-0.42,-0.94,1.17,-0.96,-1.16,-0.21,-2.61
CC1(C)S[C@@H]2[C@H](NC(=O)[C@H](NC(=O)N3CCN(S(C)(=O)=O)C3=O)c3ccccc3)C(=O)N2[C@H]1C(=O)O [Mezlocillin Sodium],12.5 ± 0.21,,-0.07,0.24,0,0.1,0.6,-0.71,0.3,-0.55,0.28,-0.19,-0.29,-0.16,-0.69,-0.36
C/C=C1\[C@H]2C=C(C)C[C@]1(N)c1ccc(=O)[nH]c1C2 [(-)-Huperzine A (HupA)],12.04 ± 0.12,0.12,1.03,-0.33,,-1.16,-0.37,0.12,-0.26,-1.26,-0.57,-0.61,0.11,-0.73,,0.89
CC[C@H](C)C[C@H](C)CCCCCCCCC(=O)N[C@H]1C[C@@H](O)[C@@H](NCCN)NC(=O)[C@@H]2[C@@H](O)CCN2C(=O)[C@H]([C@H](O)CCN)NC(=O)[C@H]([C@H](O)[C@@H](O)c2ccc(O)cc2)NC(=O)[C@@H]2C[C@@H](O)CN2C(=O)[C@H]([C@@H](C)O)NC1=O [Caspofungin Acetate],12.17 ± 0.068,-12.2,-8.37,5.93,-3.79,31.6,-0.13,-0.2,8.05,51.3,13.9,45.5,10.8,5.81,127,
CO[C@@]1(NC(=O)Cc2cccs2)C(=O)N2C(C(=O)O)=C(COC(N)=O)CS[C@@H]21 [Cefoxitin sodium],12.5 ± 0.3,1.38,-0.16,-1.28,-0.18,-0.25,-0.8,0.04,-0.94,-0.41,-1.19,-0.9,-1.19,-0.95,-0.41,
